# In the library only some 8% were active in any assay of this set; here they are far more common.
# HT1080 IDH1KD tx: qHTS for induction of synthetic lethality in tumor cells producing 2HG: qHTS for the HT-1080-IDH1KD cell line. HT-1080 IDH1 knockdown viability, ATP luminescence, 48 h. Potency, µM (highest dose often 46.1 µM), most hits filed as cytotoxic. 2% of 360,000 active. AID 686971, 2013
#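 After a 2 h attachment period, IDH1KD HT-1080 cells took pin-transferred compound for 48 h at 37 °C; ATP-based luminescence after 10 min room-temperature reagent incubation reported viability.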
# KB-V1 cytotox: qHTS assay for MDR1-selective chemotherapeutics: Primary screen using the drug-selected MDR subline cells KB-V1 | KB-V1 MDR cells viability, CellTiter-Glo, 72 h | Potency, µM (top dose mostly 46.1 µM), usual class: cytotoxic | 3.4% of 400,000 active; note: nearly all actives have a fitted effect of over 60% in size
#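 qHTS viability screen in drug-selected KB-V1 MDR cells: 72 h compound treatment at 37 degrees C, ATP luminescence end point.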
# MCF10A rereplic: A quantitative high throughput screen for small molecules that induce DNA re-replication in MCF 10a normal breast cells | Potency, µM (doses to about 46.1 µM), hits mostly activators | MCF 10A DNA re-replication, Hoechst nuclear intensity, 48 h | 2.9% of 350,000 active | AID 624296, 2012; note: nearly all actives have a fitted effect of over 50% in size
# HT1080NT lethal: qHTS for induction of synthetic lethality in tumor cells producing 2HG: qHTS for the HT-1080-NT fibrosarcoma cell line | HT-1080-NT fibrosarcoma viability, CellTiter-Glo ATP luminescence, 48 h | 1.6% of 360,000 active | Potency, µM (titrated, usually from 46.1 µM), hits mostly cytotoxic;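 note: NT is the 2HG producing partner of a matched IDH1 knockdown line; nearly all actives have a fitted effect of over 55% in size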
#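 A 48-hour cytotoxicity screen used HT-1080-NT cells plated 2 hours before compound delivery. ATP-based CellTiter-Glo luminescence measured viability, normalized to DMSO and no-cell controls.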
# KB-3-1 cytotox: qHTS assay for MDR1-selective chemotherapeutics: Primary screen using the parental adenocarcinoma cell KB-3-1; 1.4% of 400,000 active; KB-3-1 viability, CellTiter-Glo ATP luminescence, 72 h; Potency, µM (doses to about 46.1 µM), hits mostly cytotoxic; note: nearly all actives have a fitted effect of over 60% in size
#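 Using CellTiter-Glo luminescence, growth of non-resistant KB-3-1 adenocarcinoma cells is assessed 72 h after pin-tool compound addition at 37 °C. Normalized responses across the concentration series yield fitted curves.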
# SW480 rerep: A quantitative high throughput screen for small molecules that induce DNA re-replication in SW480 colon adenocarcinoma cells. SW480 DNA re-replication, Hoechst DNA content imaging, 48 h. 1.8% of 340,000 active. Potency, µM (doses to about 46.1 µM), actives largely listed as activators; note: nearly all actives have a fitted effect of over 55% in size
#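 Image-based DNA-content assay: after two days of treatment, nuclei were labelled with the DNA dye Hoechst and imaged, and hits were compounds raising the count of nuclei showing high fluorescence intensity.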
# Numbers stand for hits; - = inactive; ? = inconclusive; . = not tested or not shown; [ ] = dose if it differs, or a comment. Calls come from the whole dose curve; as a rule, active = well fitted curve in the direction sought with a large enough effect; inconclusive = small, poorly fitted or top-dose-only effect, or another doubt; inactive = no such curve, though single readings can be large; an effect the other way counts as inactive or inconclusive.
SMILES,HT1080 IDH1KD tx,KB-V1 cytotox,MCF10A rereplic,HT1080NT lethal,KB-3-1 cytotox,SW480 rerep
Cn1c(COc2ccc(Br)cc2)nnc1SC1CCc2ccccc2C1=O (stereo not given),-,16µM,?,-,?,.
COc1ccc(CSC(=S)NNc2ccccc2)cc1,13µM,-,.,?,?,.
O=C(NCCc1c[nH]c2ccccc12)C(=O)c1c[nH]c2ccccc12,?,-,-,?,?,-
CCOC(=O)c1c(C)n(-c2ccc(C)cc2)c2ccc(O)c(CN(C)C)c12,16µM,-,?,16µM,-,?
O=C(CN1C2CCCC1CC(NC(=O)C1CCCCC1)C2)Nc1ccccc1C(F)(F)F (stereo not given),?,?,-,-,-,-
Cc1cn2nc(N)c3ccccc3c2n1,-,-,-,-,-,-
COc1cc(C=O)ccc1OCc1ccncc1,-,-,-,-,-,-
CNCc1c(OCc2ccccc2)ccc2ccccc12,?,-,-,-,-,-
C=C(C)C(=O)Oc1ccc(N=Nc2ccc(C)cc2)ccc1=O,23µM,?,16µM,?,-,?
CCc1cccc(CC)c1NC(=O)CN1C2CCCC1CC(NC(=O)Nc1cccc(OC)c1)C2 (stereo not given),?,20.6µM,-,?,?,-
COc1ccc(CNC(=O)C2CC(c3cccc(OC)c3)=NO2)cc1 (stereo not given),-,-,2.8µM,-,-,-
Cc1ccc(S(=O)(=O)Oc2ccc(N3C(=O)C4C5CCC(C5)C4C3=O)cc2)cc1 (stereo not given),-,-,?,-,-,-
Nc1nc(NCCOCCO)nc(N2CCCCCC2)c1[N+](=O)[O-],-,-,-,-,-,-
C=CCOc1c(Cl)cc(CNc2ccc(N(C)C)cc2)cc1OC,16µM,5.2µM,?,-[9.24 µM],?,?
Cc1cccc(C(=O)Nc2ccc(N3CCN(c4ccc(C(F)(F)F)cn4)CC3)nc2)c1,-,-,-,-,-,-
CCOC(CNC(=O)c1ccc2c(c1)nc(C)n2-c1cccc(F)c1)OCC,-,21µM,-,-,-,-
Cc1ccc(S(=O)(=O)N2CCOCC2)cc1NC(=O)CN1CCN(C)CC1,-,-,-,-,-,-
Brc1ccc(/C=C2\C=Cc3ccccc32)cc1,.,-,.,.,-,.
Nc1c(C(=O)Nc2ccccc2)sc2nc3c(c(-c4ccco4)c12)CCCC3,?,-,?,-,-,?
CC(C)c1ccc(/C=C/C(=O)Nc2ccc(CN3CCOCC3)cc2)cc1,?,16µM,13µM,?,?,?
N#C/C(=C/c1ccc([N+](=O)[O-])cc1)C(N)=O,-,-,-,-,-,-
Cc1ccc(Cl)cc1N1CCN(C(=O)c2cc3c(-c4ccccc4F)nn(C)c3s2)CC1,.,-,.,.,-,.
COc1ccc(NC(=O)c2nnn(Cc3nc(-c4cc(Br)ccc4OC)oc3C)c2C)cc1,.,?,.,.,-,.
O=[N+]([O-])c1ccc(N2CCN(c3ccccc3Cl)CC2)cn1,-,?,-,-,5.2µM,-
CCOC(=O)C1(C)NC(c2ccc(N(C)C)cc2)C2C(=O)N(c3ccc(OC)cc3)C(=O)C21 (stereo not given),-,-,-,?,-,-
COc1ccc(-c2ccc(OC)cc2)cc1,-,-,-,-,-,-
CCOC(=O)c1ccc(NC(=O)CCc2c(C)n(CC)c3cc(-c4ccccc4OC)nn3c2=O)cc1,.,?,.,.,-,.

# High-throughput results deposited in PubChem by National Center for Advancing Translational Sciences (NCATS).
